Columns and labels:
Assay in all cases: PBM binding z-score (relative to random genomic background probes); higher = stronger binding; sequences stand for … in GC…GCGATTGACAGCGTAGAATGAAGG
[1] = test system: FXR:RXRa (NR concentration 270 nM, RXRa partner concentration 90 nM)
In short: (§1)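 Ligand-free nuclear receptor dimers were applied to custom Agilent 4×180K protein-binding microarrays whose double-stranded probes carried direct-repeat seeds, single-nucleotide variants, half-site ablations and random human genomic background sequences in 34-nt variable regions. Incubation lasted 1 h. Binding z-scores were computed against the random background probes from regression-normalized fluorescence.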

[2] = test system: LXRa:RXRa (NR concentration 270 nM, RXRa partner concentration 90 nM)
In short: as §1

[3] = test system: LXRa homodimer (NR concentration 270 nM)
In short: as §1

[4] = test system: LXRb:RXRa (NR concentration 270 nM, RXRa partner concentration 90 nM)
In short: as §1

[5] = test system: LXRb homodimer (NR concentration 270 nM)
In short: as §1

[6] = test system: PPARa:RXRa (NR concentration 270 nM, RXRa partner concentration 90 nM)
In short: as §1

[7] = test system: PPARg:RXRa 270nM:90nM, anti-RXR (NR concentration 270 nM, RXRa partner concentration 90 nM)
In short: as §1

[8] = test system: PPARg:RXRa 30nM:10nM, anti-RXR (NR concentration 30 nM, RXRa partner concentration 10 nM)
In short: as §1

[9] = test system: PPARg:RXRa 90nM:30nM, anti-RXR (NR concentration 90 nM, RXRa partner concentration 30 nM)
In short: as §1

[10] = test system: PPARg:RXRa DBDmut IVT, anti-RXR (DBD mutation: RXRa K156A/R161A, NR concentration 270 nM, RXRa partner concentration 90 nM)
In short: as §1

[11] = test system: PPARg:RXRa IVT, anti-PPARg (NR concentration 270 nM, RXRa partner concentration 90 nM)
In short: as §1

[12] = test system: PPARg DBDmut:RXRa IVT, anti-PPARg (DBD mutation: PPARg1 K132A/R137A, NR concentration 270 nM, RXRa partner concentration 90 nM)
In short: as §1

[13] = test system: PPARg DBDmut IVT, anti-PPARg (DBD mutation: PPARg1 K132A/R137A, NR concentration 270 nM)
In short: as §1

[14] = test system: PPARg homodimer (NR concentration 180 nM)
In short: as §1

[15] = test system: PXR:RXRa (NR concentration 270 nM, RXRa partner concentration 90 nM)
In short: as §1

[16] = test system: PXR homodimer (NR concentration 270 nM)
In short: as §1

[17] = test system: RARa:RXR (NR concentration 270 nM, RXRa partner concentration 90 nM)
In short: as §1

[18] = test system: RARa homodimer (NR concentration 270 nM)
In short: as §1

[19] = test system: RARb:RXRa (NR concentration 270 nM, RXRa partner concentration 90 nM)
In short: as §1

Sequence	PBM binding z-score [1]	PBM binding z-score [2]	PBM binding z-score [3]	PBM binding z-score [4]	PBM binding z-score [5]	PBM binding z-score [6]	PBM binding z-score [7]	PBM binding z-score [8]	PBM binding z-score [9]	PBM binding z-score [10]	PBM binding z-score [11]	PBM binding z-score [12]	PBM binding z-score [13]	PBM binding z-score [14]	PBM binding z-score [15]	PBM binding z-score [16]	PBM binding z-score [17]	PBM binding z-score [18]	PBM binding z-score [19]
CGTCCAAGGTCAATGCTAGCTCAGTGAAAGCATT	6.48	4.48	0.31	3.45	0.696	4.83	4	0.365	2.62	3.17	3.23	-0.245	-0.858	0.0664	3.48	0.507	3.92	0.334	5.02
TGGCCTAGGTCATGGGCCAGTATACCACGCGAAC	4.4	2.91	-0.382	1.57	-1.26	3.93	3.6	0.481	2.22	0.46	2.6	0.17	-0.783	0.937	1.04	-0.935	2.31	-0.155	3.82
ACTTACGGGTCAACGAAGTTATAGCACGCGTATA	6.23	4.01	0.164	3.62	0.73	5.47	4.81	1.85	3.63	2.94	3.94	2.05	3.18	2.32	3.73	0.0102	4.15	0.443	4.15
TTACCAAAGTGAAAGGTCGTTGATGCACGCCTTG	1.49	1.82	0.432	1.57	-0.402	3.17	5.13	2.97	5.02	-0.147	1.43	0.177	0.436	1.39	2.3	0.329	2.39	-0.107	1.86
CCCACTGGGGCAAAGGTTACCATACTCAGTACGA	1.6	1.6	-0.143	2	-0.809	5.98	9.71	9.33	11.5	5.25	7.1	0.141	-0.557	1.73	2.41	-0.111	3.81	0.0182	2.37
ACTAGCAGGCCAAAGGTCACTCAAGATTAGTCCG	4.72	4.93	2.36	4.8	0.456	6.05	8.65	8.65	9.39	2.74	5.44	-0.0674	0.109	1.96	5.11	0.886	5.72	0.747	4.81
CAAAGTAGGTCACCGGAAGGTCAAAGTCCGCATG	6.09	6.41	5.29	5.63	1.43	6.43	8.21	6.7	8.45	8.84	9.1	4.14	2.62	6.69	6.22	1.73	7.55	2.1	5.39
TAGCCTAGGTCATGGGCCTGTATACCACGCGAAC	4.51	3.39	0.196	2.64	-0.604	4.12	3.29	0.751	2.07	1.69	3.19	0.382	-0.135	1.45	1.82	-0.611	3.17	0.359	3.97
CTAACTAGGTCACCGGAAGGTCAAAGTCCGCATG	6.39	6.17	5.51	5.57	1.15	6.52	8.19	6.41	7.67	8.81	9.32	3.69	4.14	5.86	6.02	2.05	7.24	1.84	5.55
TCATATAGGTGAAAGGTGAAAGTCGGTGTGGTAA	2.9	2.52	0.284	2.76	0.0843	6.44	9.98	10.2	12.3	7.6	7.55	3.38	1.28	3.1	3.01	0.351	4.34	1.1	2.78
CAAACTAGGTCACGAAAGGTCAAAGTTGAATGAC	7.31	8.11	8.31	7.43	2.68	6.6	8.55	7.45	8.74	8.71	9.01	2.54	2	4.96	6.9	3.33	7.79	4.38	5.45
TATACTGGGTCAAAGGCCAGAGTACGAATGTCGA	4.05	3.73	1.34	2.81	1.32	5.52	8.98	8.63	10.2	6.17	7.37	3.19	3.85	5.01	2.33	0.331	3.3	0.721	3.59
AGTCAAAGTTCAGGACGAGATAACGTAAAGCACG	3.4	3.72	1.12	1.81	0.41	3.28	4.8	2.31	3.71	-0.425	1.35	0.702	0.865	1.35	1.99	0.795	1.85	1.11	4.1
TCATATAGGTTAAAGGTGAAAGTCGGTGTGGTAA	4.54	4.09	0.882	3.59	0.683	6.28	9.55	10.5	11.5	6.74	6.73	2.27	1.26	3.22	3.73	0.749	6.33	2.29	2.9
ACTCGGAGGACAGAGGTCAGAGCTACGCCAGTGA	2.85	3.27	0.56	2.62	-0.0333	3.83	4.96	2.62	4.8	0.205	2.43	-0.153	-0.704	1.89	3.17	0.328	3.9	0.568	3.57
